Reference: PubChem BioAssay AID1159580 (chemical genetic matrix, 2015)
“And” between values parts separate entries of the source, which are not always exact repeats. Equal values may be shown once. Screen size: about 5,500 compounds; about 2,000 (36%) were called active. Not shown: some 18% with an inconclusive outcome. Rule as the data show it: active = normalized growth mostly below about 0.91 (no sharp cut-off); inconclusive = no clear call, values can overlap the other calls; inactive = mostly above about 0.92. The list shows a part of the results.

Experiment: chemical genetic growth profiling, strain panel (AID 1159580);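 also: tested at 20 µM; growth read once vehicle control cultures reached saturation at 30 °C; 1 = growth at the plate median or of vehicle wells; lower values mean less growth of the strain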
Details: S. cerevisiae deletion strains, growth OD

Measured: normalized growth

CNC(Cc1c[nH]c2ccccc12)C(=O)O (stereo not drawn)
inactive: locus YAL013W, strain DEP1, active compounds read low 0.988 | locus YAL021C, strain ccr4, active compounds read low 0.972 | locus YAL026C, strain drs2, active compounds read low 0.982 | locus YAL030W, strain snc1, active compounds read low 0.974 | locus YBL061C, strain skt5, active compounds read low 0.986 | locus YBR009C, strain hhf1, active compounds read low 0.976 | locus YBR021W, strain FUR4, active compounds read low 1 | locus YBR023C, strain chs3, active compounds read low 0.994 | locus YBR171W, strain sec66, active compounds read low 0.986 | locus YBR229C, strain ROT2, active compounds read low 0.959 | locus YBR231C, strain swc5, active compounds read low 1 | locus YBR279W, strain paf1, active compounds read low 0.997 | locus YCL011C, strain gbp2, active compounds read low 0.985 | locus YCL016C, strain dcc1, active compounds read low 0.976 | locus YCL029C, strain bik1, active compounds read low 0.996 | locus YCL061C, strain MRC1, active compounds read low 0.983 | locus YCL069W, strain vba3, active compounds read low 0.977 | locus YCR088W, strain abp1, active compounds read low 0.991 | locus YDL005C, strain med2, active compounds read low 0.975 | locus YDL035C, strain GPR1, active compounds read low 0.931 | locus YDL040C, strain nat1, active compounds read low 0.976 | locus YDL074C, strain BRE1, active compounds read low 0.981 | locus YDL101C, strain DUN1, active compounds read low 0.982 | locus YDL134C, strain PPH21, active compounds read low 0.972 | locus YDL185W, strain tfp1, active compounds read low 0.97 | locus YDL192W, strain arf1, active compounds read low 0.986 | locus YDR001C, strain nth1, active compounds read low 0.976 | locus YDR069C, strain doa4, active compounds read low 0.991 | locus YDR101C, strain arx1, active compounds read low 1.04 | locus YDR137W, strain rgp1, active compounds read low 1.01 | locus YDR159W, strain sac3, active compounds read low 0.986 | locus YDR162C, strain NBP2, active compounds read low 0.994 | locus YDR195W, strain ref2 0.944 | locus YDR297W, strain sur2, active compounds read low 0.99 | locus YDR318W, strain mcm21, active compounds read low 0.973 | locus YDR334W, strain swr1, active compounds read low 0.983 | locus YDR335W, strain msn5, active compounds read low 0.987 | locus YDR388W, active compounds read low 0.989 | locus YDR392W, strain spt3, active compounds read low 0.963 | locus YDR502C, strain sam2, active compounds read low 0.992 | locus YEL003W, strain gim4, active compounds read low 1 | locus YEL037C, strain rad23, active compounds read low 0.978 | locus YEL061C, strain CIN8 (second series), active compounds read low 0.976 | locus YEL061C, strain CIN8, active compounds read low 0.987 | locus YER015W, strain faa2, active compounds read low 0.986 | locus YER016W, strain bim1, active compounds read low 0.988 | locus YER110C, active compounds read low 0.99 | locus YER111C, strain swi4, active compounds read low 0.988 | locus YER155C, strain BEM2 (second series), active compounds read low 0.996 | locus YER155C, strain BEM2, active compounds read low 1 | locus YER167W, strain BCK2, active compounds read low 1.01 | locus YFR010W, strain ubp6, active compounds read low 0.988 | locus YGL078C, strain dbp3, active compounds read low 0.996 | locus YGL086W, strain mad1, active compounds read low 1.02 | locus YGL167C, strain pmr1, active compounds read low 0.971 | locus YGL173C, strain kem1, active compounds read low 0.996 | locus YGL227W, strain vid30, active compounds read low 0.988 | locus YGL240W, strain doc1, active compounds read low 1 | locus YGL248W, strain PDE1, active compounds read low 0.972 | locus YGL253W, strain hxk2, active compounds read low 0.995 | locus YGR135W, strain pre9, active compounds read low 0.973 | locus YGR252W, strain gcn5, active compounds read low 0.929 | locus YHR013C, strain ard1, active compounds read low 0.978 | locus YHR027C, strain rpn1, active compounds read low 0.982 | locus YHR030C, strain SLT2, active compounds read low 1 and 0.971 | locus YHR079C, strain IRE1 (second series), active compounds read low 0.991 | locus YHR079C, strain IRE1, active compounds read low 0.97 | locus YHR094C, strain hxt1, active compounds read low 0.979 | locus YHR129C, strain ARP1, active compounds read low 0.996 | locus YHR142W, strain chs7, active compounds read low 0.986 | locus YHR200W, strain rpn10, active compounds read low 0.986 | locus YIL066C, strain RNR3, active compounds read low 0.973 | locus YIL073C, strain SPO22, active compounds read low 0.977 | locus YIL125W, strain kgd1, active compounds read low 0.994 | locus YIR030C, strain dcg1, active compounds read low 0.997 | locus YJL092W, strain hpr5, active compounds read low 0.977 | locus YJL095W, strain BCK1 (second series), active compounds read low 0.981 | locus YJL095W, strain BCK1, active compounds read low 0.973 and 1.05 | locus YJL115W, strain asf1, active compounds read low 0.971 | locus YJL129C, strain trk1, active compounds read low 0.971 | locus YJL134W, strain LCB3, active compounds read low 0.985 | locus YJL154C, strain vps35, active compounds read low 0.986 | locus YJL164C, strain tpk1, active compounds read low 0.968 | locus YJL166W, strain qcr8, active compounds read low 0.99 | locus YJL168C, strain set2, active compounds read low 0.992 | locus YJL187C, strain SWE1 (second series), active compounds read low 0.971 | locus YJL187C, strain SWE1, active compounds read low 0.99 | locus YJR043C, strain POL32, active compounds read low 0.974
